Compound activity deposited in PubChem BioAssay by National Center for Advancing Translational Sciences (NCATS).
Compounds with a hit are over-represented: about 9.2% of the library has one in this group of screens.
SMN2 splice enh = SMN2 splice variant enhancement. HEK293 SMN2-luciferase splicing reporter, luminescence, 30-36 h. Potency, µM (doses to about 46.1 µM), most hits filed as activators. actives 2.8% (n = 210,000); further: nearly all actives have a fitted effect of over 55% in size
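qHTS luciferase splicing reporter: luminescence rises when SMN2 exon 7 is included in transfected HEK293 cells. Compound exposure lasted 30-36 h at 37C, with 4.5 mM final sodium butyrate as control, followed by a ONE-Glo read.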
ELG1 repair inh = inhibitors of ELG1-dependent DNA repair in HEK293T cells. HEK293T ELG1-luciferase reporter, luminescence, 16 h; DNA damage induced by 5-fluorouridine. Potency, µM (highest dose often 46.1 µM), most hits filed as inhibitors. actives 2.3% (n = 330,000); further: nearly all actives have a fitted effect of over 55% in size
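Luminescence from the luciferase reporter, measured 30 min after ONE-Glo reagent at room temperature, was the read-out. Beforehand, 2,000 cells per well were exposed for 16 hr at 37 °C to 5-fluorouridine together with compound or vehicle.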
NPC1 prom act = activates the NPC1 promoter. Potency, µM (titrated, usually from 9.22 µM), usual class: activators. actives 2.4% (n = 320,000). AID 485313. Huh7 NPC1 promoter luciferase reporter, 24 h; further: nearly all actives have a fitted effect of over 60% in size
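Luciferase expression driven by the NPC1 promoter was measured in stably transfected Huh7 cells after a 24 h compound incubation, using a luciferase reagent and a luminescence read.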
FLuc counter = inhibits or activates purified firefly luciferase, miR-21 counter-screen. AID 588342. P08659. purified FLuc, Km substrates, luminescence inhibition. actives 6.9% (n = 360,000). Potency, µM (highest dose often 57.5 µM), most hits filed as inhibitors; further: nearly all actives have a fitted effect of over 55% in size
Target sequence (P08659 whole entry, looked up): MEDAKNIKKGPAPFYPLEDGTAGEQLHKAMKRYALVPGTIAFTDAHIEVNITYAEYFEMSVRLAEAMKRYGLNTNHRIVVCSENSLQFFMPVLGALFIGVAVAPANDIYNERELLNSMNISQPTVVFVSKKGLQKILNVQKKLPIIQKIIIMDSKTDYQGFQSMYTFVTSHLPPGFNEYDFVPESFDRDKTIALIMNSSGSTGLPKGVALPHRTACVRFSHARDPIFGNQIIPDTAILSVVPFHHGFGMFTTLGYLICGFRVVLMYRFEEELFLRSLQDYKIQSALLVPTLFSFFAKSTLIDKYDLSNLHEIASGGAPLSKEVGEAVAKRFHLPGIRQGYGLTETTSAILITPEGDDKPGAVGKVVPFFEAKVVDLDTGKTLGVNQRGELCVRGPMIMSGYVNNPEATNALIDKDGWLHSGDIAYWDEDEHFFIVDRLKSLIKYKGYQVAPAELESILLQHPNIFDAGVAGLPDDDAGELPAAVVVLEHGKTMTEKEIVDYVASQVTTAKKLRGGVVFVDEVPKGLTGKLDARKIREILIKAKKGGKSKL
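Biochemical qHTS of compounds, final roughly 60 µM downward over six points, against 10 nM purified firefly luciferase using Km concentrations of substrates (10 uM D-luciferin, 10 uM ATP) in Tris acetate pH 7.5 buffer; luminescence output.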
ELG1 genotoxic = genotoxicity induction in ELG1-luciferase HEK293T cells; Potency, µM (top dose mostly 46 µM), most hits filed as activators; actives 1.3% (n = 330,000); HEK293T ELG1-luciferase reporter, luminescence, 16 h; further: nearly all actives have a fitted effect of over 60% in size
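Genotoxic stress is detected as increased luminescence from luciferase-tagged ELG1 in HEK293T cells, measured with ONE-Glo after a 16 hr treatment at 37 °C.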
Rab9 promoter act = activates the Rab9 promoter; Huh7 Rab9 promoter-luciferase reporter, luminescence, 24 h; Potency, µM (series often up to 9.22 µM), most hits filed as activators; actives 2.8% (n = 320,000); further: nearly all actives have a fitted effect of over 60% in size
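Luminescence read-out: Huh7 cells stably expressing Rab9-luciferase, treated 24 h with compound at 37 °C, then lysed with luciferase reagent for 10 min at ambient before reading.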
Hits are given with their value; – = inactive; ? = inconclusive; · = no result shown; [ ] = remark or other dose. The call rests on the fitted dose curve; in most records, active means well fitted curve in the direction sought with a large enough effect; inconclusive means small, poorly fitted or top-dose-only effect, or another doubt; inactive means no such curve, though single readings can be large; an effect the other way counts as inactive or inconclusive.

SMILES | SMN2 splice enh | ELG1 repair inh | NPC1 prom act | FLuc counter | ELG1 genotoxic | Rab9 promoter act
O=c1oc(-c2ccc(Br)o2)nc2ccccc12 | ? | ? | – | ? | ? | –
O=C(O)c1ccc2c3c(cccc13)C(=O)N(c1ccccc1)C2=O | – | – | – | – | – | –
CN(C)c1ccc(N=Cc2ccco2)cc1 | – | ? | – | 4.8µM | ? | –
O=C(Nc1ccc(F)cc1)Nc1nnc(SCC(=O)N2CCCCC2)s1 | · | · | · | – | · | ·
O=C(NCCc1ccccc1)/C(=N\O)c1ccccc1 | ? | ? | 3.2µM | 15µM | ? | 4µM
CC(C)[C@@H](CC(=O)N[C@@H]1CCNC[C@H]1C(=O)N[C@H](CC(=O)N[C@@H](CCC(=O)O)CC(=O)O)Cc1c[nH]c2ccccc12)NC(=O)C[C@H](Cc1ccccc1)NC(=O)[C@@H]1CCCC[C@H]1N | – | · | · | · | · | ·
CCOC(=O)c1ccc(N/C=C\C(=O)c2cccc(OC)c2)cc1 | ? | ? | ? | 3µM | – | ?
O=C(COCc1cc(-c2ccc3c(c2)OCO3)on1)Nc1cc(C(F)(F)F)ccc1Cl | · | · | · | – | · | ·
CC(C)CN1C(=O)c2ccc(C(=O)Nc3nccs3)cc2C1=O | – | ? | ? | 6.7µM | ? | ?
COc1ccccc1N1CCN(/N=C/c2ccc(OC)c(OC)c2OC)CC1 | – | – | – | – | – | –
O=C(NCc1cccc(F)c1)c1ccc(-n2cnc3cccnc32)cc1 | · | · | · | – | · | ·
C=CCn1c(SCC(=O)Nc2ccc(-c3nc4ccc(C)cc4s3)cc2)nnc1-c1ccncc1 | 7.1µM | ? | ? | ? | ? | ?
O=C(Nc1cc(C(F)(F)F)ccc1Cl)c1cc(-c2ccc3c(c2)OCCO3)on1 | · | · | · | 1.7µM | · | ·
COC(=O)c1ccc(C2C=C(c3ccc(Cl)cc3)Nc3nc4ccccc4n32)cc1 (centres undefined) | · | · | · | 6.7µM | · | ·
Cc1ccccc1Oc1cc(-n2ncc(Cl)c(Cl)c2=O)ncn1 | – | 5.8µM | – | – | – | –
Cn1c(=O)c2c(nc(CN3CCN(c4ccc(F)cc4)CC3)n2Cc2ccccc2F)n(C)c1=O | – | 6.5µM | – | – | – | –
O=C(O)/C=C/C(=O)NNC(=O)c1cccc(Br)c1 | – | – | – | – | – | –
Cc1ncc([N+](=O)[O-])n1CC(=O)Nc1ccc(F)cc1 | · | – | – | – | – | –
COc1ccc(N2C(=O)N3[C@@H]4c5ccccc5OC[C@@H]4[C@@H](c4ccccc4)[C@@]3(C)C2=O)cc1 | · | – | · | · | – | ·
CC(C)NC(=O)Nc1ccc2c(c1)C(=O)N([C@H](C)CO)C[C@@H](C)[C@@H](CN(C)C(=O)NC1CCCCC1)O2 | · | – | · | · | – | ·
CCN(CC)S(=O)(=O)c1cccc(C(=O)Nc2ccc3c(c2)OCO3)c1 | ? | ? | ? | 15µM | – | ?
Cc1noc(NS(=O)(=O)c2ccc(N/C=C\C(=O)c3cccs3)cc2)c1C | – | – | – | 17µM | – | –
CCN(CC)S(=O)(=O)c1ccc2[nH]c(=O)c3ccccc3c2c1 | · | – | – | – | – | –
C=CCNC(=O)/C=C/c1cccs1 | – | ? | – | – | – | –
CCOc1ccc(NC(N)=O)cc1 | – | – | – | – | – | –
SMILES | SMN2 splice enh | ELG1 repair inh | NPC1 prom act | FLuc counter | ELG1 genotoxic | Rab9 promoter act
N/C(=N\OC(=O)COc1ccc(Cl)cc1Br)c1cccnc1 | – | ? | 3.16µM | 2.69µM | – | 3.98µM
C=CCNC(=S)N/N=C/c1cccc([N+](=O)[O-])c1 | – | – | – | – | – | –
COc1ccc(/C=C/C(=O)NCC2COc3ccccc3O2)c(OC)c1 (centres undefined) | – | – | – | 24µM | – | –
Cc1ccc(Nc2nnc(SCC(=O)NCCN3C(=O)CSC3=O)s2)cc1 | ? | ? | – | 8.5µM | – | –
CC(=O)Oc1ccc(C(=O)Nc2cccnc2)cc1 | · | – | – | – | – | –
CCOc1cc(N2CCOCC2)c(OCC)cc1NC(=O)COc1ncnc2ccccc12 | – | – | – | – | – | –
O=C(Nc1ccc2nn(-c3ccccc3)nc2c1)c1cccs1 | ? | ? | ? | –[2.3 µM] | ? | 3.55µM
O=C(CCC1N=C2c3ccccc3N=C(SCc3cccc(F)c3)N2C1=O)NCc1cccs1 (centres undefined) | · | · | · | – | · | ·
